# Bead autofluor: counter-screen for toxin protease inhibitors: compound fluorescence. fluorescence intensity (no concentration beside the values). 3.1% of 360,000 active. compound autofluorescence counterscreen, microsphere flow cytometry; active compounds read high; in the data active means fluorescence intensity above about 16000; inconclusive means no clear call, values can overlap the other calls
# BJeLR lethal: kills HRASV12-expressing BJeLR cells. BJeLR (HRASV12) viability, CellTiter-Glo ATP luminescence, 48 h. inhibition, % (test concentration not listed). 0.17% of 300,000 active. AID 1554; in the data active means inhibition above about 50%; inconclusive means no clear call, values can overlap the other calls
# Anthrax LF prot: inhibitors of Bacillus anthracis lethal factor protease | inhibition, % at 10 µM | 0.12% of 360,000 active | multiplex microsphere protease cleavage assay, LF | P15917
# Vc quorum ag: induces V. cholerae light production without autoinducers | V. cholerae BH1578 lux reporter, luminescence, 6 h | 0.16% of 350,000 active | activation, % at 18.7 µM; in the data active means activation mostly above about 9.7%, no sharp cut-off; inconclusive means no clear call, values can overlap the other calls; inactive means mostly below about 3.7%
# BoNT-F LC inh: inhibitors of Botulinum neurotoxin F light chain protease; Multiplex microsphere protease cleavage assay, flow cytometry; inhibition, % at 10 µM; 0.22% of 360,000 active; AID 588497; in the data active means inhibition above about 35%, passing the limit was not always enough; inconclusive means no clear call, values can overlap the other calls
# BoNT A protease: inhibitors of Botulinum neurotoxin A light chain protease | multiplex microsphere protease substrate cleavage, flow cytometry | inhibition, % at 10 µM | 0.17% of 360,000 active | AID 588499
# Hits are given with their value; . = inactive; ? = inconclusive; / = no result given. Shown are actives, neighbours in structure and some others; about 3.7% of the full set was active somewhere. Unless noted, no stated cut-off is given here; in the data, active means inhibition above about 30%; inconclusive means no clear call, values can overlap the other calls; inactive means below that.
SMILES,Bead autofluor,BJeLR lethal,Anthrax LF prot,Vc quorum ag,BoNT-F LC inh,BoNT A protease
COc1ccc(NS(=O)(=O)Cc2ccccc2)cc1OC,21419,.,.,.,.,.
COCCNc1nc2c(c(=O)n(Cc3cccc(Cl)c3)c(=O)n2C)n1C,.,.,.,.,.,.
Nc1nonc1-n1nnc(C(=O)N/N=C/c2cccc(F)c2)c1CN1CCCCCC1,.,.,.,.,.,.
Cc1ccc2[nH]c(=O)c(CN(Cc3cccs3)Cc3nnnn3Cc3ccccc3)cc2c1,.,.,.,.,.,.
C[C@H](CO)N1C[C@H](C)[C@H](CN(C)Cc2cccc(F)c2)Oc2ncc(Br)cc2C1=O,.,/,.,.,.,.
NC(=O)C1CCN(C(=O)c2ccc3c(=O)n(Cc4ccco4)c(SCC(=O)c4ccccc4)nc3c2)CC1,.,.,.,.,.,.
COc1ccc(CN2C[C@@H](CO)O[C@@H](n3cnc4c(NCc5ccco5)ncnc43)C2)cc1,.,/,.,.,.,.
Cc1ccc2[nH]c3c(c2c1)CN(C(=O)CN1c2ccc(F)cc2CCC1C)CC3 (stereo not drawn),21807,.,.,.,.,?
CC(OC(=O)c1cc(S(=O)(=O)N2CCOCC2)ccc1Br)C(=O)N1CCOCC1 (stereo not drawn),.,/,.,.,.,.
CC1CN(C2CCCCC2)C(=S)NC1=O (stereo not drawn),.,/,.,39,.,.
Cc1ccc(S(=O)(=O)Nc2ccccn2)c(C)c1,.,/,.,.,.,.
O=C(CCc1ccc(S(=O)(=O)NCCc2ccccc2)cc1)N1CCN(Cc2ccc3c(c2)OCO3)CC1,21187,.,.,.,.,.
CC(C)Oc1ccc(C(=O)NC2(C(F)(F)F)N=C3SCCN3C2=O)cc1 (stereo not drawn),20653,.,.,.,.,?
O=C(CCSc1nccn1Cc1ccccc1)N1CCOCC1,20488,.,.,.,.,.
Cc1cccc(OCC(=O)Nc2cc(NC(=O)COc3cccc(C)c3)cc(C(=O)O)c2)c1,.,.,.,.,.,.
O=c1c2ccccc2nc(SCc2cc(F)cc3c2OCOC3)n1Cc1ccco1,24180,.,.,.,.,.
CC(=O)NC(Cc1ccccc1)C(=O)NC1CCN(C(=O)NCc2ccccc2)CC1 (stereo not drawn),.,.,.,.,.,.
COc1ccc(C(O)P(=O)(OC2CCCCC2)c2ccc(N(C)C)cc2)cc1OC (stereo not drawn),22879,.,.,.,.,.
O=C(O)C1C2CCC(C2)C1C(=O)NCCc1ccc(F)cc1 (stereo not drawn),.,.,.,.,?,.
C/C(=N\NS(=O)(=O)c1ccc(C)c([N+](=O)[O-])c1)c1cc2ccccc2o1,16518,.,.,.,.,.
Cc1cc(O)c(C(C)C)cc1NC1=NS(=O)(=O)c2ccccc21,16315,.,.,.,.,.
O=C(NC1CCCCC1)c1cc([N+](=O)[O-])ccc1N1CCCCC1,23223,.,.,.,.,.
O=C(Nc1cccc(C(F)(F)F)c1)c1ccc(Cn2cc(Br)cn2)o1,17799,.,.,.,.,.
COC(=O)c1ccccc1NC(=O)CSc1nccn1C,.,.,.,.,.,.
CCn1cnc2cc(NCc3ccc(OC)cc3)ccc21,23891,.,.,.,.,.
SMILES,Bead autofluor,BJeLR lethal,Anthrax LF prot,Vc quorum ag,BoNT-F LC inh,BoNT A protease
Cc1ccc(NCc2nnc(SCC(N)=O)o2)c(C)c1,.,.,.,.,.,.
CCCCCN1C=CC(=C2C(=O)c3ccccc3C2=O)C=C1,.,51,.,.,.,.
COCCn1c(N)c(C(=O)OCc2ccccc2)c2nc3ccccc3nc21,20725,.,.,.,.,.
Cc1ccc2nsnc2c1NS(=O)(=O)c1c(C)ccc2nsnc12,22309,.,.,.,.,.
C(=N\N1CCN(Cc2cccc3ccccc23)CC1)/c1cccnc1,20176,.,.,.,.,.
COc1ccccc1C(O)c1ncc(-c2ccccc2C)[nH]1 (stereo not drawn),.,/,.,.,.,.
O=C(O)C1CCCN1S(=O)(=O)c1ccc2[nH]c(=O)c(=O)[nH]c2c1 (stereo not drawn),25018,.,.,.,.,.
Cc1noc(NS(=O)(=O)c2ccc(NC(=O)COc3ccccc3)cc2)c1C,22340,.,.,.,.,.
